Test results: PubChem BioAssay AID1259336 (Sattelle Laboratory, UCL Respiratory, Division of Medicine, …, 2017)
Active and inactive are the calls of the source. No stated cut-off is given here; in the data, active means log2 fold change growth below about -1.8; inactive means the rest.

Assay: C. elegans growth inhibition, whole organism, log2 fold change (AID 1259336);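 further: growth scored by imaging after five days at 20 °C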
Settings: anthelmintic screen, active compounds read low

Question: With `NC[C@@H](c1cccs1)S(=O)(=O)c1ccccc1` as the compound, how does the log2 fold change growth read?
Answer: 0.289 (inactive)

Question: For `CC(C)[C@H](Oc1cccc2ccccc12)C(=O)O`, which log2 fold change growth is on record?
Answer: 0.534 (inactive)

Question: For `Cc1cc(Cl)ccc1NC(=O)CCc1ccc(S(=O)(=O)NCC(C)C)cc1`, which log2 fold change growth is on record?
Answer: -0.221 (inactive)

Question: Which log2 fold change growth does the source give for `Clc1cccc([C@H](c2ccc(CN3CCNCC3)cc2)n2ccnc2)c1` here?
Answer: -0.356 (inactive)

Question: With `CC[C@@H]([C@H](C)O)n1ncn(-c2ccc(N3CCN(c4ccc(OC[C@@H]5CO[C@@](Cn6cncn6)(c6ccc(F)cc6F)C5)cc4)CC3)cc2)c1=O` as the compound, how does the log2 fold change growth read?
Answer: -1.34 (inactive)

Question: With `COc1ccc(OC)c(NCc2ccc3nc(N)nc(N)c3c2Cl)c1` as the compound, how does the log2 fold change growth read?
Answer: 0.162 (inactive)

Question: Which log2 fold change growth does the source give for `Cc1ccc2[nH]c3c(NCCN(C)C)ncnc3c2c1` here?
Answer: 0.351 (inactive)

Question: Which log2 fold change growth does the source give for `CCCCOC(=O)Nc1cc2[nH]c(C3CCCCC3)nc2cc1N1CCCC1` here?
Answer: -0.373 (inactive)

Question: Which log2 fold change growth does the source give for `COc1ccc(-c2cnc3ccc(N4CCCC4)nn23)cc1OC` here?
Answer: -0.625 (inactive)

Question: For `COc1ccc2nc(C)cc(OCC(=O)Nc3ccccc3OC)c2c1`, which log2 fold change growth is on record?
Answer: 0.165 (inactive)

Question: With `O=C(c1cc2ccccc2o1)N1CCN(Cc2ccc3c(c2)OCO3)CC1` as the compound, how does the log2 fold change growth read?
Answer: 0.212 (inactive)

Question: Which log2 fold change growth does the source give for `Cc1cc(OCC(=O)Nc2ccc(C(C)C)cc2)n(C)c(=O)c1C#N` here?
Answer: 0.363 (inactive)

Question: Which log2 fold change growth does the source give for `COc1ccc(CN2CCOc3ccc([C@@](C)(O)CN(C)C)cc3C2)cc1C` here?
Answer: 0.162 (inactive)

Question: With `Nc1ccc(C(=O)Nc2ccc(-c3nc4ccccc4o3)cc2)cc1` as the compound, how does the log2 fold change growth read?
Answer: -7.04 (active)

Question: With `CC(=O)Nc1ccc(-c2noc(C[C@H]3CCCN(Cc4cccc(F)c4C)C3)n2)cc1` as the compound, how does the log2 fold change growth read?
Answer: 0.251 (inactive)

Question: Which log2 fold change growth does the source give for `Cc1noc(C)c1C(=O)N1CCC[C@H](c2[nH]c3c(C)cccc3c2-c2ccncc2)C1` here?
Answer: -0.149 (inactive)

Question: Which log2 fold change growth does the source give for `Cc1nc(-c2cccc(NCc3ccccc3)c2)[nH]c1C` here?
Answer: 0.123 (inactive)

Question: With `Nc1nccc2ccc(-c3ccc4nccn4c3)cc12` as the compound, how does the log2 fold change growth read?
Answer: 0.14 (inactive)

Question: For `Cc1cnc(CCNC(=O)c2cc(-c3ccc(Cl)cc3)cs2)[nH]1`, which log2 fold change growth is on record?
Answer: -0.147 (inactive)

Question: Which log2 fold change growth does the source give for `COc1ccc(Oc2ccc([C@@H](C)N(C)c3ncc4c(N)nc(N)nc4n3)cc2)cc1` here?
Answer: 0.282 (inactive)

Question: With `C[C@@H](C(=O)N1CCCC1)N1CCN(S(=O)(=O)c2ccc(C(C)(C)C)cc2)CC1` as the compound, how does the log2 fold change growth read?
Answer: 0.667 (inactive)

Question: With `CC[C@H](NC(=O)c1ccccc1NC(=O)c1ccc(C)cc1)C(=O)OC` as the compound, how does the log2 fold change growth read?
Answer: 0.0874 (inactive)
